Data from PubChem BioAssay (NCI).
The panel holds about 83,000 compounds, 20% with a hit somewhere; the sample as a whole holds those more often.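 Results are percent growth after 48 hours of single-concentration exposure. 100 means growth as in untreated cells, lower positive values show inhibition; negative values down to -100 show cell death.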 Calls of active or inactive are those of the source. The calls were made as follows: active = growth percent below 10; inactive = the rest.

Tested on: HL-60(TB) leukemia
Assay: NCI-60 one-dose screen, 48 h (100 = growth as untreated, 0 = no growth, -100 = all killed)
Settings: 10 µM unless noted

Row | Structure (SMILES) | growth
1 | O=C(/C=C1\C(=O)N(Cc2ccccc2)c2ccccc21)c1ccc(OCCN2CCCCC2)cc1 | 7.79% (active)
2 | COc1cccc(-c2cc3c(O)cc(C#N)cc3[nH]2)c1 | 21.3% (inactive)
3 | Oc1ccc(C#CCOc2ccccc2)cc1CNCCN(Cc1ccccn1)Cc1ccccn1 | -13.6% (active)
4 | C=CC(=O)Nc1cc2c(Nc3ccc(F)c(Cl)c3)ncnc2cc1C#CC(C)(C)N1CCN(C)CC1 | -47.6% (active)
5 | CC1=NC(=S)NC(c2ccccc2)/C1=C1/CC(c2ccccc2O)NN1 (stereo not given) | 97.2% (inactive)
6 | CCOC(=O)c1nc(Nc2ccc(NC(=O)Nc3ccc(F)cc3)cc2)c2ccccc2n1 | 110% (inactive)
7 | Cc1ccc(NCCNCC(C)(C)O)c2c(=O)c3ccc(Cl)cc3sc12 | -48.3% (active)
8 | Clc1ccc2c(NCCCNC3CCCCC3)ccnc2c1 | 96.1% (inactive)
9 | CC(C)c1ccc(NC(=O)Nc2ccc(NC(=O)c3ccccc3N)cc2)cc1 | 50.1% (inactive)
10 | CCN(CC)CCC(CNc1c2ccc([N+](=O)[O-])cc2nc2cc(OC)c(OC)cc12)c1ccccc1 (stereo not given) | -15.9% (active)
11 | c1ccc([P+](CCCc2n(Cc3ccc4ccccc4c3)c3ccccc3[n+]2Cc2ccc3ccccc3c2)(c2ccccc2)c2ccccc2)cc1 | 22.6% (inactive)
12 | CN1C(=O)N(C)C2(c3ccccc3)n3c(s/c(=C\c4ccccc4)c3=O)=NNC12c1ccccc1 (stereo not given) | 90.1% (inactive)
13 | CCOC(=O)C(=Cc1ccc(C#N)cc1)C(=O)OCC | -33.2% (active)
14 | CCCCCCCC/C=C\CCCCCCCCOc1ccc(CC(=O)NCC[N+]2(C)CCOCC2)cc1 | -14% (active)
15 | COc1cc(C)cc(-c2c(-c3cc(N4CC(O)C4)nc(-c4cccnc4)n3)cnn2C)c1 | 105% (inactive)
16 | O=C(NC1CCC(Br)CC1)C1CCCC(S(=O)(=O)NC2CCCCC2)C1 (stereo not given) | 4.46% [25 µM] (active)
17 | NC(C(=O)O)C(O)c1ccco1 (stereo not given) | 116% (inactive)
18 | Cc1ccc(-c2c3c(N)c4c(nc3nc3c2c(C)nn3-c2ccccc2)CCCC4)cc1 | 98.5% (inactive)
19 | Oc1ccc(CN2CCC(N3CCOCC3)CC2)c2cccnc12 | 34.4% (inactive)
20 | CCc1nn(Cc2ccccc2)c2nc(C)c(CCc3ccccc3)c(Cl)c12 | 82.7% (inactive)

Row | Structure (SMILES) | growth
21 | [O-]/[N+](=C\C=C\c1ccccc1)c1ccccc1 | 82.3% (inactive)
22 | CCN(CC)c1ccc2nc3ccc(N=Nc4ccc(O)cc4)cc3[n+](-c3ccccc3)c2c1 | 21.8% (inactive)
23 | CC(C)Oc1nc2c(c(=O)n(C)c(=O)n2C)n1C | 95.3% (inactive)
24 | CCN(CC)CCCC(C)Nc1cnc(C(=O)Nc2ccc(Cl)c3cccnc23)cn1 (stereo not given) | -63.3% (active)
25 | Cc1cc(NCCCNc2ccnc3cc(Cl)ccc23)nc(Nc2ccc(C(=O)N3CCCCC3)cc2)n1 | -63.2% (active)
26 | COc1cc(-c2nc(SCC(=O)Nc3ccc(C(C)=O)cc3)[nH]c(=O)c2C#N)cc(OC)c1OC | -54.3% (active)
27 | COc1ccc(Nc2ncc(C(N)=O)c(NCCCNC(=O)C3CCC3)n2)cc1 | 46.6% (inactive)
28 | Nc1c2c(c(O)c3c1=C(CO)C=N3)=NCCS2=O (stereo not given) | -42.1% (active)
29 | COc1ccc(C(=O)c2cc(OC)c(OC)c(OC)c2)cc1OC(=O)CCl | -34.4% (active)
30 | C/C(=N\Nc1ccc(Cl)cn1)c1ccc2ccccc2n1 | -15.3% (active)
31 | CO[C@H]1/C=C/O[C@@]2(C)Oc3c(C)c(O)c4c(O)c(c(/C=N/N5C(C)CN(Cc6ccccc6)CC5C)c(O)c4c3C2=O)NC(=O)/C(C)=C\C=C\[C@H](C)[C@H](O)[C@@H](C)[C@@H](O)[C@@H](C)[C@H](OC(C)=O)[C@@H]1C (stereo not given in full) | 161% (inactive)
32 | COc1cc(C(=O)/C=C/c2c(-c3cccs3)nc3sc(C)cn23)cc(OC)c1OC | -18.4% (active)
33 | CCN(CC)CCCC(Nc1c2ccc(Cl)cc2nc2ccc(OC)cc12)c1ccncc1 (stereo not given) | 101% (inactive)
34 | COc1ccc(-c2cnc3ccnn3c2-c2cc(OC)c(OC)c(OC)c2)cc1 | -22% (active)
35 | COc1ccc(/C(C)=C(\c2ccc(Cl)cc2)c2ccc(OCCCN(C)C)cc2)cc1F | 66.2% (inactive)
36 | CCOC(=O)c1c2c(n3ccc(NC(=O)CCN(CC)CC)cc13)C(=O)c1ncccc1C2=O | -48.5% (active)
37 | NC(=O)c1c(NC(=O)COC(=O)Cc2ccccc2F)sc2c1CCC2 | 135% (inactive)
38 | COc1cccc(-c2nn(C(C)(C)C)cc2-c2ccnc(NCCCNS(=O)(=O)c3ccc(C)cc3)c2)c1 | 105% (inactive)
39 | Fc1ccc2[nH]cc(-c3nc(-c4c[nH]c5ncccc45)cs3)c2c1 | 14% (inactive)
40 | O=C(NC1CCCCC1)OCc1c(COC(=O)NC2CCCCC2)c(-c2ccc(Cl)c(Cl)c2)n2c1CCC2 | -35.6% (active)
